# Laboratory results taken from PubChem BioAssay (EPA / NIEHS).
# Several values for one entry are separate records, joined by “and”; a condition that tells them apart may be missing. Equal entries are not always repeated. Activity calls are given as the source filed them. How the source made its calls: active means hit-call score of the fitted dose curve at least 0.9, where 1 is the maximum; inactive means score below 0.9.
# Read-out: TIMP metallopeptidase inhibitor 1 (TIMP1), TIMP1 (gene 7076)
# Assay: BSK_hDFCGF_TIMP1: BioMAP Diversity Plus: hDFCGF Assay for TIMP metallopeptidase inhibitor 1 (TIMP1) Biomarker Activity (AID 2283062)
# Conditions: primary human foreskin fibroblasts; actives raise or lower the signal
# Protocol: BSK_hDFCGF is a cell-based, multiplexed-readout assay that uses foreskin fibroblast, a human skin primary cell, with measurements taken at 24 hours after chemical dosing in a 96-well plate.BSK_hDFCGF_TIMP1 is an assay component measured in the BSK_hDFCGF assay. It measures TIMP-1 antibody related to regulation of gene expression using ELISA technology.Data from the assay component BSK_hDFCGF_TIMP1 was analyzed into 1 assay endpoint. This assay endpoint, BSK_hDFCGF_TIMP1, was analyzed with bidirectional fitting relative to DMSO as the negative control and baseline of activity. Using a type of binding reporter, gain or loss-of-signal activity can be used to understand changes in the signaling as they relate to the gene TIMP1. Furthermore, this assay endpoint can be referred to as a primary readout, because this assay has produced multiple assay endpoints where this one serves a signaling function. To generalize the intended target to other relatable targets, this assay endpoint is annotated to the protease inhibitor intended target family, where the subfamily is metalloproteinase inhibitor.
# The levels of cell surface (or secreted, indicated by the prefix "s") biomarker endpoints were measured by ELISA. Overt cytotoxicity to cells in confluent adherent cultures (all systems other than the BT system) was assessed by measuring total protein levels using sulforhodamine B (SRB) staining in parallel cultures at the time of biomarker measurements, indicated as SRB endpoints. For proliferation assays for adherent cell types, individual cell types are cultured at sub-confluence and relative cell numbers quantified by SRB staining at time points optimized for each system (48 h: 3C and CASM3C systems; 72 h: BT and HDF3CGF systems; 96 h: SAg system). SRB was performed by staining cells with 0.1% SRB after fixation with 10% TCA and reading wells at 560 nm.Viability and proliferation of PBMC (T cells) was quantified by Alamar Blue reduction for the SAg and BT systems. For PBMC viability (referred to as PBMC Cytotoxicity within the assay endpoint names), cells were plated (75,000/well in a 96-well plate) and then chemical samples added for 1 h before addition of activators, SEB and TSST-1 (20 ng/mL final concentration each). Cells were incubated for 90 h. Then, Alamar Blue (20 uL/well) (Invitrogen, Cat DAL1100) was added for 6 h, and the plates were read with a fluorescence microplate reader at 546/580 nm (excitation/emission). For PBMC proliferation, cells were plated and activated as above but incubated for only 16 h prior to addition of Alamar Blue. Plates were read after 6 h.
SMILES,AC50,outcome
CCCCCCC(CO)CCCC (stereo not given),30.9 µM (active) and 35.9 µM (active),–
COc1cc(Cl)c(OC)cc1N,–,inactive
IC(I)I,–,inactive
C[C@@H]1CCN(C(=O)[C@H](CCCN=C(N)N)NS(=O)(=O)c2cccc3c2NC[C@H](C)C3)[C@@H](C(=O)O)C1,–,inactive
O=C(Nc1ccc2c(O)c(N=Nc3ccc(N=Nc4ccc(S(=O)(=O)O)cc4)cc3)c(S(=O)(=O)O)cc2c1)c1ccccc1,–,inactive
CC(=O)Nc1ccc(C(=O)CCl)cc1,7.91 µM (active),–
CC(C=O)Cc1ccc(C(C)(C)C)cc1 (stereo not given),31.9 µM (active),–
CS(=O)(=O)OCCCCOS(C)(=O)=O,–,inactive
CC1(C)CCC[C@]2(C)[C@H]3CCO[C@]3(C)CC[C@@H]12,38.6 µM (active) and 32.1 µM (active),–
CS(=O)(=O)c1ccc(C2=C(c3ccccc3)C(=O)OC2)cc1,–,inactive
CCCCOC(=O)CCCCCCCC(=O)OCCCC,–,inactive
C=CC(C)(O)CCC=C(C)C (stereo not given),–,inactive
CN(C)C(=O)Nc1ccc(Oc2ccc(Cl)cc2)cc1,–,inactive
Clc1cc(Cl)c(-c2c(Cl)c(Cl)cc(Cl)c2Cl)cc1Cl,10 µM (active),–
c1ccc(Oc2ccccc2)cc1,–,inactive
CCN(CC)C(=O)N(CC)CC,–,inactive
Oc1c(Cl)cc(Cl)c(Cl)c1Cc1c(O)c(Cl)cc(Cl)c1Cl,1.94 µM (active),–
CC=Cc1ccc(OCC)c(O)c1,–,inactive
CC(=O)c1c(C)c([N+](=O)[O-])c(C(C)(C)C)c([N+](=O)[O-])c1C,–,inactive
COc1ccc(OC)c(N=Nc2c(O)ccc3ccccc23)c1,4.02 µM (active),–

SMILES,AC50,outcome
CCCCN(CCCC)C(=O)N(CCCC)CCCC,9.64 µM (active),–
CN(c1nccc(=O)[nH]1)C1CCN(c2nc3ccccc3n2Cc2ccc(F)cc2)CC1,–,inactive
C=C(C)C(=O)OCCOCCOCCOC(=O)C(=C)C,–,inactive
COc1ccc(CCN2CCC(Nc3nc4ccccc4n3Cc3ccc(F)cc3)CC2)cc1,6.47 µM (active),–
Cc1cc(CCC(=O)OCCOCCOCCOC(=O)CCc2cc(C)c(O)c(C(C)(C)C)c2)cc(C(C)(C)C)c1O,–,inactive
CC(C)(C)CC(C)(C)c1ccc(OCCOCC[N+](C)(C)Cc2ccccc2)cc1,5 µM (active),–
O=C1OC[C@H](Cc2cccc(O)c2)[C@H]1Cc1cccc(O)c1,–,inactive
CCC(C)c1cc([N+](=O)[O-])cc([N+](=O)[O-])c1OC(=O)OC(C)C (stereo not given),11.2 µM (active),–
CC(C)(N=C=O)c1cccc(C(C)(C)N=C=O)c1,–,inactive
c1ccc2cc(Nc3ccc(Nc4ccc5ccccc5c4)cc3)ccc2c1,–,inactive
CC1(C)C2=CCCC(C)(C)[C@]23CC[C@H]1C3,31.2 µM (active),–
CCOC(=O)C(C#N)=C(c1ccccc1)c1ccccc1,–,inactive
CSCCC=O,–,inactive
O=CN1CCOCC1,–,inactive
CC(CN=Cc1ccccc1O)N=Cc1ccccc1O (stereo not given),–,inactive
CCCCCCCCCCCCCCCC(=O)OC/C=C(C)/C=C/C=C(C)/C=C/C1=C(C)CCCC1(C)C,0.846 µM (active),–
CCCCCC(C=O)=Cc1ccccc1,–,inactive
C=C(C)C(=O)OCCOCCOCCOCCOC(=O)C(=C)C,–,inactive
CN(C)C(=S)SC(=S)N(C)C,37.8 µM (active),–
O=C1c2ccccc2C(=O)c2c(O)ccc(O)c21,–,inactive
